Results from PubChem BioAssay (NCI).
About 83,000 compounds went through this panel and 20% of them were active in at least one assay; those are over-represented in the sample as a whole.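 For each line, cells grew in 96-well plates with the test compound present at a single concentration for 48 hours.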 The source made the active and inactive calls. How the source made its calls: active means growth percent below 10; inactive means the rest.

Tests used:
Test in all cases: NCI-60 one-dose screen, 48 h (100 = growth as untreated, 0 = no growth, -100 = all killed)
Details in all cases: 10 µM unless noted
SR leukemia = system: SR leukemia
RPMI-8226 leukemia = system: RPMI-8226 leukemia
OVCAR-8 ovarian = system: OVCAR-8 ovarian
OVCAR-5 ovarian = system: OVCAR-5 ovarian
OVCAR-4 ovarian = system: OVCAR-4 ovarian
SK-OV-3 ovarian = system: SK-OV-3 ovarian
IGROV1 ovarian = system: IGROV1 ovarian
OVCAR-3 ovarian = system: OVCAR-3 ovarian
HS 578T breast = system: HS 578T breast
NCI/ADR-RES ovarian = system: NCI/ADR-RES ovarian
T-47D breast = system: T-47D breast
BT-549 breast = system: BT-549 breast
MDA-MB-435 melanoma = system: MDA-MB-435 melanoma
SW-620 colon = system: SW-620 colon
MCF7 breast = system: MCF7 breast
HCT-116 colon = system: HCT-116 colon
HCC-2998 colon = system: HCC-2998 colon
KM12 colon = system: KM12 colon

Measured: growth

CCCCCN1C=C/C(=C\C(=O)N(C)c2ccc(Oc3ccccc3)cc2)c2ccccc21
inactive: SR leukemia 82.1% | RPMI-8226 leukemia 68.6% | OVCAR-8 ovarian 80.3% | OVCAR-5 ovarian 92.9% | OVCAR-4 ovarian 58.3% | SK-OV-3 ovarian 87.3% | IGROV1 ovarian 58.1% | OVCAR-3 ovarian 83.6% | HS 578T breast 99.5% | NCI/ADR-RES ovarian 100% | T-47D breast 54.1% | BT-549 breast 91.4% | MDA-MB-435 melanoma 91.4% | SW-620 colon 84.3% | MCF7 breast 66.7% | HCT-116 colon 58.7% | HCC-2998 colon 86.7% | KM12 colon 90.5%

O=C(CCN1CCCC1)Nc1ccc2c(NCCCc3ccccc3)c3ccccc3nc2c1
active: SR leukemia -22.3% | RPMI-8226 leukemia -36.6% | OVCAR-8 ovarian 9.97% | OVCAR-4 ovarian -18.6% | OVCAR-3 ovarian -70.7% | MDA-MB-435 melanoma -87.8% | SW-620 colon -63.3% | MCF7 breast -44.3% | HCT-116 colon -63.5% | HCC-2998 colon 2.16% | KM12 colon -10%
inactive: OVCAR-5 ovarian 32.1% | SK-OV-3 ovarian 13% | IGROV1 ovarian 11.7% | HS 578T breast 27.4% | NCI/ADR-RES ovarian 91.2% | T-47D breast 11.6% | BT-549 breast 47.7%

COC(=O)C1=C(C(=O)ON)[C@@H]2C=C[C@@]1([C@@H](Cc1ccccc1)Nc1ccccc1)O2
inactive: RPMI-8226 leukemia 21.7% | OVCAR-8 ovarian 92.8% | OVCAR-5 ovarian 89% | OVCAR-4 ovarian 79.9% | SK-OV-3 ovarian 107% | IGROV1 ovarian 85.6% | HS 578T breast 109% | NCI/ADR-RES ovarian 89.8% | BT-549 breast 118% | MDA-MB-435 melanoma 101% | MCF7 breast 90.8% | HCC-2998 colon 93.6% | KM12 colon 96.5%
active: SR leukemia 8.17% | OVCAR-3 ovarian -79.1% | T-47D breast -35.9% | SW-620 colon -71.2% | HCT-116 colon -77.7%

CN1[C@@H]2CC[C@H]1/C(=C\c1ccccc1)C(=O)/C2=C/c1ccccc1
inactive: SR leukemia 19.2% | RPMI-8226 leukemia 27% | OVCAR-5 ovarian 98.4% | OVCAR-4 ovarian 48.4% | SK-OV-3 ovarian 79.1% | IGROV1 ovarian 41.7% | OVCAR-3 ovarian 14.4% | HS 578T breast 33.7% | NCI/ADR-RES ovarian 10.7% | T-47D breast 56% | BT-549 breast 35% | MDA-MB-435 melanoma 25% | SW-620 colon 28.8% | MCF7 breast 20.4% | HCT-116 colon 11.9% | HCC-2998 colon 63.3% | KM12 colon 20.7%
active: OVCAR-8 ovarian -9.6%

N/C(=N\C(N)=N\c1nc2ccccc2s1)c1ccnc(Br)c1
active: OVCAR-3 ovarian 9.06% | MDA-MB-435 melanoma -25.2%
inactive: SR leukemia 25% | RPMI-8226 leukemia 23.6% | OVCAR-8 ovarian 33.8% | OVCAR-5 ovarian 89.4% | OVCAR-4 ovarian 59.1% | SK-OV-3 ovarian 29.6% | IGROV1 ovarian 25.8% | HS 578T breast 19.3% | NCI/ADR-RES ovarian 20.1% | T-47D breast 54.3% | BT-549 breast 41.9% | SW-620 colon 13.5% | MCF7 breast 16.6% | HCT-116 colon 20.2% | HCC-2998 colon 70.3% | KM12 colon 23.9%

O=C(Nc1ccccc1)Nc1ccc2cc3ccc(NC(=O)Nc4ccccc4)cc3nc2c1
active: SR leukemia -18.6% | OVCAR-8 ovarian -23.7% | OVCAR-4 ovarian -31.9% | OVCAR-3 ovarian -11.6% | HS 578T breast -26.7% | T-47D breast -3.77% | SW-620 colon -62.7% | HCT-116 colon -57.1% | HCC-2998 colon -28.9%
inactive: RPMI-8226 leukemia 104% | OVCAR-5 ovarian 92.4% | SK-OV-3 ovarian 112% | IGROV1 ovarian 51% | NCI/ADR-RES ovarian 102% | BT-549 breast 86.2% | MDA-MB-435 melanoma 21.9% | MCF7 breast 27.2% | KM12 colon 38.9%

NS(=O)(=O)c1ccc(CCN2C(=O)c3cc(Cl)c(Cl)cc3C2=O)cc1
inactive: SR leukemia 96% | RPMI-8226 leukemia 104% | OVCAR-8 ovarian 106% | OVCAR-5 ovarian 108% | OVCAR-4 ovarian 104% | SK-OV-3 ovarian 113% | IGROV1 ovarian 107% | OVCAR-3 ovarian 109% | HS 578T breast 108% | NCI/ADR-RES ovarian 105% | T-47D breast 98.4% | BT-549 breast 109% | MDA-MB-435 melanoma 108% | SW-620 colon 110% | MCF7 breast 98.6% | HCT-116 colon 100% | HCC-2998 colon 90.2% | KM12 colon 100%

Cc1cc2nc3c4cc(C=O)ccc4n(CCN(C)C)c3nc2cc1C
active: SR leukemia 3.27% | RPMI-8226 leukemia -22.6% | IGROV1 ovarian 5.83% | SW-620 colon 1.57% | MCF7 breast 2.77%
inactive: OVCAR-8 ovarian 17.6% | OVCAR-5 ovarian 22.5% | OVCAR-4 ovarian 23.8% | SK-OV-3 ovarian 26.8% | OVCAR-3 ovarian 22.7% | HS 578T breast 51.6% | NCI/ADR-RES ovarian 18.5% | T-47D breast 22.3% | BT-549 breast 53.6% | MDA-MB-435 melanoma 25.6% | HCT-116 colon 10.2% | HCC-2998 colon 40.6% | KM12 colon 26.3%

COc1ccc(C(=O)/C=C/c2cc3ccccc3n3nnnc23)cc1
inactive: SR leukemia 92.3% | RPMI-8226 leukemia 98.7% | OVCAR-8 ovarian 109% | OVCAR-5 ovarian 108% | OVCAR-4 ovarian 106% | SK-OV-3 ovarian 102% | IGROV1 ovarian 109% | OVCAR-3 ovarian 113% | HS 578T breast 106% | NCI/ADR-RES ovarian 113% | T-47D breast 92.1% | BT-549 breast 99.2% | MDA-MB-435 melanoma 103% | SW-620 colon 113% | MCF7 breast 94.7% | HCT-116 colon 106% | HCC-2998 colon 111% | KM12 colon 109%

Nc1c(C(=O)Nc2cccc3cnccc23)sc2nc3c(cc12)C(=O)CCC3
inactive: SR leukemia 59.5% | RPMI-8226 leukemia 88.9% | OVCAR-8 ovarian 100% | OVCAR-5 ovarian 107% | OVCAR-4 ovarian 102% | SK-OV-3 ovarian 96.5% | IGROV1 ovarian 87.9% | OVCAR-3 ovarian 93.4% | HS 578T breast 84.3% | NCI/ADR-RES ovarian 102% | T-47D breast 105% | BT-549 breast 83.4% | SW-620 colon 79.4% | MCF7 breast 53.8% | HCT-116 colon 86% | HCC-2998 colon 97.4% | KM12 colon 71.5%
active: MDA-MB-435 melanoma 7.12%

O=C(Cc1ccccc1)NNc1nc(Cl)nc(N2CCN(C(c3ccccc3)c3ccccc3)CC2)n1
inactive: SR leukemia 10.7% | RPMI-8226 leukemia 101% | OVCAR-8 ovarian 91.8% | OVCAR-5 ovarian 94.8% | OVCAR-4 ovarian 106% | SK-OV-3 ovarian 105% | IGROV1 ovarian 64.5% | OVCAR-3 ovarian 101% | HS 578T breast 98.9% | NCI/ADR-RES ovarian 102% | T-47D breast 84.4% | BT-549 breast 99.3% | MDA-MB-435 melanoma 100% | SW-620 colon 82.3% | MCF7 breast 92.3% | HCT-116 colon 80% | HCC-2998 colon 73.6% | KM12 colon 97.5%

CCCCCOc1ccc(/C=N/Nc2cc(C)nc3ccc(Cl)cc23)cc1
inactive: OVCAR-5 ovarian 93.7% | SK-OV-3 ovarian 90.4% | HS 578T breast 51.3% | NCI/ADR-RES ovarian 53.5% | T-47D breast 68.6% | BT-549 breast 103%
active: SR leukemia -21.9% | RPMI-8226 leukemia -23.1% | OVCAR-8 ovarian -43.1% | OVCAR-4 ovarian -14.1% | IGROV1 ovarian -76.8% | OVCAR-3 ovarian -79.4% | MDA-MB-435 melanoma -75.6% | SW-620 colon -73.8% | MCF7 breast -73.6% | HCT-116 colon -64.5% | HCC-2998 colon -67.7% | KM12 colon -84.6%

N#Cc1c(NC(=O)NCc2ccccc2)sc2c1CCCCC2
active: OVCAR-3 ovarian -17.6% | HS 578T breast 9.89% | MDA-MB-435 melanoma -40.5% | HCT-116 colon 8.9%
inactive: SR leukemia 29.5% | RPMI-8226 leukemia 14.8% | OVCAR-8 ovarian 21.8% | OVCAR-5 ovarian 43.5% | OVCAR-4 ovarian 43% | SK-OV-3 ovarian 25% | IGROV1 ovarian 27.2% | NCI/ADR-RES ovarian 17.2% | T-47D breast 37.8% | BT-549 breast 26.2% | SW-620 colon 21.5% | MCF7 breast 19.1% | HCC-2998 colon 24.5% | KM12 colon 12.6%

NC(=NCc1ccccc1)C(N=Nc1ccccc1)C(=O)NCc1ccccc1 (stereo unspecified)
inactive: SR leukemia 19.1% | RPMI-8226 leukemia 90.9% | OVCAR-8 ovarian 31.1% | OVCAR-5 ovarian 100% | OVCAR-4 ovarian 76.5% | SK-OV-3 ovarian 95.6% | IGROV1 ovarian 81.5% | OVCAR-3 ovarian 88.8% | HS 578T breast 64% | NCI/ADR-RES ovarian 50.2% | T-47D breast 84.6% | BT-549 breast 114% | MDA-MB-435 melanoma 81.4% | SW-620 colon 61.5% | MCF7 breast 69.4% | HCT-116 colon 15.8% | HCC-2998 colon 74.7% | KM12 colon 34.6%

COc1ccc(N2CCN(c3ccc(NC4=C(Cl)C(=O)c5ncccc5C4=O)cc3)CC2)cc1
active: IGROV1 ovarian -49.7% | OVCAR-3 ovarian -3.66% | MDA-MB-435 melanoma -4.96% | MCF7 breast 8.91%
inactive: SR leukemia 12.9% | RPMI-8226 leukemia 35.5% | OVCAR-8 ovarian 32.9% | OVCAR-5 ovarian 84.4% | OVCAR-4 ovarian 28.8% | SK-OV-3 ovarian 75.9% | HS 578T breast 36.3% | NCI/ADR-RES ovarian 83% | T-47D breast 33.2% | BT-549 breast 47.8% | SW-620 colon 15.9% | HCT-116 colon 15.9% | HCC-2998 colon 80.8% | KM12 colon 63.8%

O=C(/C=C(/C=C/c1csc2ccccc12)OB(F)F)/C=C/c1csc2ccccc12
active: SR leukemia 3.63% | RPMI-8226 leukemia -12% | OVCAR-8 ovarian -9.55% | OVCAR-4 ovarian -0.888% | OVCAR-3 ovarian -14.2% | HS 578T breast 3.47% | BT-549 breast 4.74% | MDA-MB-435 melanoma -18.6% | SW-620 colon 5.19% | HCT-116 colon -57.7%
inactive: OVCAR-5 ovarian 60.6% | SK-OV-3 ovarian 100% | IGROV1 ovarian 11.3% | NCI/ADR-RES ovarian 18.3% | T-47D breast 38.4% | MCF7 breast 39.9% | HCC-2998 colon 92% | KM12 colon 37.7%

C=C1C(=O)O[C@H]2[C@H]1CC/C(COC(=O)NCC(C)c1ccc(CC(C)C)cc1)=C\CC[C@@]1(C)O[C@@H]21 (stereo partly specified)
active: SR leukemia -2.59% | RPMI-8226 leukemia -35.7% | OVCAR-8 ovarian -51% | OVCAR-4 ovarian -43.8% | IGROV1 ovarian -69.5% | OVCAR-3 ovarian -85.5% | T-47D breast -50% | BT-549 breast -42.4% | MDA-MB-435 melanoma -88.7% | SW-620 colon -58.7% | HCT-116 colon -83% | KM12 colon -3.31%
inactive: OVCAR-5 ovarian 62.4% | SK-OV-3 ovarian 100% | HS 578T breast 16% | NCI/ADR-RES ovarian 28.6% | MCF7 breast 13.7% | HCC-2998 colon 59.5%
